Measured potencies and affinities stand elsewhere.
Tests used:
Staphylococcus aureus = conditions: Concentration 32 ug.mL-1;; ASSAY_TEST Inhibition of Bacterial Growth; detection method Absorption (OD600); MEDIA CAMHB; plate type 384well; NBS; CORNING #3640; time 18 hr
Escherichia coli = conditions: Concentration 32 ug.mL-1;; ASSAY_TEST Inhibition of Bacterial Growth; detection method Absorption (OD600); MEDIA CAMHB; plate type 384well; NBS; CORNING #3640; time 18 hr

| Compound | Inhibition (Staphylococcus aureus) [%] | Inhibition (Escherichia coli) [%] |
| --- | --- | --- |
| COc1ccc(NC(=O)Cn2nc3ccc(-c4ccccc4)nn3c2=O)cc1Cl | -3.72 | -7.68 |
| Cc1ccc(C)c(NC(=O)Cn2nc3n(C)c(=O)c4c(c(-c5ccccc5)cn4C)n3c2=O)c1 | -4.46 | -19.92 |
| Cc1nnc2ccc(S(=O)(=O)N(Cc3ccccc3)c3ccc(F)cc3)cn12 | -4.97 | -1.95 |
| CC(C)c1ccc(N(Cc2ccc(Cl)cc2)S(=O)(=O)c2cccn3cnnc23)cc1 | 8.06 | 3.76 |
| COc1cccc(Oc2nccn3c(=O)n(CC(=O)Nc4cc(F)ccc4F)nc23)c1 | 10.86 | -7.76 |
| Cc1ccc(Sc2nccn3c(=O)n(CC(=O)Nc4ccc(C)c(Cl)c4)nc23)c(C)c1 | 6.61 | -6.53 |
| Cc1ccc(-c2ccc3nn(Cc4cc(F)cc(F)c4)c(=O)n3n2)cc1C | 13.44 | 1.52 |
| COc1ccc(NC(=O)CSc2nc3ccccc3n3c(C(C)C)nnc23)c(OC)c1 | 1.68 | -5.84 |
| CCc1ccc(NC(=O)Cn2nc3n(Cc4cccs4)c(=O)c4sccc4n3c2=O)cc1 | -0.38 | 5.1 |
| CCOc1ccc(-n2ccn3c(SCC(=O)c4ccccc4)nnc3c2=O)cc1 | 6.87 | 1.63 |
| Cc1ccc2c(c1)N(C(=O)Cn1nc3ccc(SC(C)(C)C)nn3c1=O)CCO2 | 10.2 | -0.14 |
| NC(=O)CSc1nnc2c(=O)n(-c3ccccc3)ccn12 | 9.05 | 0.29 |

— ChEMBL document CHEMBL4513146, “CO-ADD screening of Karazin Kharkiv National University (Ukraine) compounds”
